Records with an inconclusive call do not appear. Calls of active or inactive are those of the source. Unless noted, calls come from the whole dose curve; as a rule, active = well fitted curve in the direction sought with a large enough effect in the repeat runs; inconclusive = weak or mixed curves; inactive = no such curve, though single readings can be large; an effect the other way counts as inactive or inconclusive.
Experiments:
[1] = A CellTox Green Cytotoxicity Assay to monitor cytotoxicity in HEK293 cells - 16 hour (AID 1224888); note: nearly all actives have a fitted effect of over 35% in size
Method in brief: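 Fluorescence intensity, read at 0, 8, 16, 24, 32 and 40 h of compound treatment, reflected dye binding to DNA of dead HEK293 cells; compounds (23 nL, DMSO) were added 5 h after plating cells with reagent.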

[2] = qHTS RealTime-Glo MT Cell Viability Assay in HepG2 cells - 0 hour (AID 1224889); note: nearly all actives have a fitted effect of over 50% in size
Method in brief: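 HepG2 cells were seeded at 600 cells/well together with NanoLuc luciferase and a cell-permeant prosubstrate, preincubated 5 h at 37 C/5% CO2, then pin-dosed with compounds in DMSO. Nonlytic luminescence from viable cells was read at each time point.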

[3] = A CellTox Green Cytotoxicity Assay to monitor cytotoxicity in HepG2 cells - 8 hour (AID 1224890); note: nearly all actives have a fitted effect of over 45% in size
Method in brief: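 Using 1536-well format, dye-containing HepG2 suspension was seeded, allowed 5 h at 37 C/5% CO2, dosed by pintool with compounds, positive and negative controls, and imaged for fluorescence across 40 h.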

[4] = qHTS assay to identify small molecule antagonists of the estrogen receptor alpha (ER-alpha) signaling pathway using the BG1 cell line in the presence of 0.1 nM 17-beta-estradiol - cell viability counter screen (AID 1259241); note: nearly all actives have a fitted effect of over 40% in size
Method in brief: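 VM7Luc4E2 cells (endogenous full-length ER-alpha, 4xERE-luciferase), cultured 5 days in charcoal-stripped serum, exposed to compounds with 0.1 nM 17beta-estradiol (final) for 22 hr at 37C. Viability read in same wells as live-cell protease fluorescence after 30 min.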

[5] = qHTS assay to identify small molecule phospholipidosis (PLD) inducers (AID 1259344; active = well fitted curve in the direction sought with a large enough effect; an effect the other way counts as inactive or inconclusive)
Method in brief: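 Phospholipidosis is scored by imaging LipidTOX-stained pits in HepG2 cells exposed to compound for 24 h at 37 C; pit counts and integrated intensities per well and per cell serve as outputs.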

[6] = qHTS assay to identify small molecule HDAC inhibitors (AID 1259364);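 note: wild-type HCT-116 cells with endogenous class I/II HDAC activity; top concentration of the series differs between compounds; nearly all actives have a fitted effect of over 45% in size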
Method in brief: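 Read-out: luminescence of HDAC-Glo I/II reagent, 30 min RT, reflecting class I/II deacetylase activity in whole HCT-116 cells pre-exposed 2 h to DMSO-dissolved compounds.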

[7] = qHTS assay to identify small molecule HDAC inhibitors - cell viability counter screen (AID 1259365); note: series mostly up to about 92 µM; nearly all actives have a fitted effect of over 50% in size
Method in brief: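 Wild-type HCT-116 cells, 1,500/well, cultured overnight, then compound-treated 2 h at 37 C. Viability measured as ATP luminescence with CellTiter-Glo after 30 min at room temperature.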

[8] = qHTS assay to identify small molecule agonists of the sonic hedgehog signaling (Shh) pathway - cell viability counter screen (AID 1259366); note: nearly all actives have a fitted effect of over 50% in size
Method in brief: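 NIH/3T3-derived Gli1-Luc reporter cells, 2,000 per well, received compound after 4 h and were treated about 23 h at 37C. Viability measured in the same wells by CellTiter-Fluor fluorescence after 1 h.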

[9] = qHTS assay to identify small molecule antagonists of the sonic hedgehog signaling (Shh) pathway - cell viability counter screen (AID 1259367); note: nearly all actives have a fitted effect of over 55% in size
Method in brief: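 Cells: 3T3 Gli1-Luc, 2,000/well, 4 hr pre-incubation. Compounds in DMSO, then conditioned medium. Incubation 24 hr, 37C, 5% CO2. CellTiter-Fluor at 23 hr, 1 hr, fluorescence.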

[10] = qHTS assay to identify small molecule agonists of the sonic hedgehog signaling (Shh) pathway (AID 1259368; calls by dose curve;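 note: NIH/3T3-derived 3T3Gli1-Luc cells carrying a stable Gli1-driven firefly luciferase reporter; series mostly up to about 92 µM; nearly all actives have a fitted effect of over 15% in size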)
Method in brief: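 A Gli1 transcriptional response element controlled firefly luciferase in 3T3Gli1-Luc cells. Compounds and a positive control were added 4 hr after plating, and cells were incubated a further 24 hr at 37 C before luminescence detection.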

[11] = qHTS assay to identify small molecule antagonists of the sonic hedgehog signaling (Shh) pathway (AID 1259369; calls by dose curve; note: nearly all actives have a fitted effect of over 45% in size)
Method in brief: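 For antagonist detection, the reporter line received test compounds together with conditioned medium, incubated 24hr at 37 C, 5% CO2, then luminescence was recorded following 30min room-temperature luciferase reagent incubation.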

[12] = molecular target: Estrogen receptor beta (Homo sapiens) (UniProt Q92731); assay: qHTS assay to identify small molecule agonists of the estrogen receptor beta (ER-beta) signaling pathway (AID 1259377; active = well fitted activation curve with a large enough effect in the signal ratio in the repeat runs, not every such curve was filed as active; the % refers to the signal ratio)
Estrogen receptor beta (Homo sapiens), sequence (Q92731 whole entry, looked up): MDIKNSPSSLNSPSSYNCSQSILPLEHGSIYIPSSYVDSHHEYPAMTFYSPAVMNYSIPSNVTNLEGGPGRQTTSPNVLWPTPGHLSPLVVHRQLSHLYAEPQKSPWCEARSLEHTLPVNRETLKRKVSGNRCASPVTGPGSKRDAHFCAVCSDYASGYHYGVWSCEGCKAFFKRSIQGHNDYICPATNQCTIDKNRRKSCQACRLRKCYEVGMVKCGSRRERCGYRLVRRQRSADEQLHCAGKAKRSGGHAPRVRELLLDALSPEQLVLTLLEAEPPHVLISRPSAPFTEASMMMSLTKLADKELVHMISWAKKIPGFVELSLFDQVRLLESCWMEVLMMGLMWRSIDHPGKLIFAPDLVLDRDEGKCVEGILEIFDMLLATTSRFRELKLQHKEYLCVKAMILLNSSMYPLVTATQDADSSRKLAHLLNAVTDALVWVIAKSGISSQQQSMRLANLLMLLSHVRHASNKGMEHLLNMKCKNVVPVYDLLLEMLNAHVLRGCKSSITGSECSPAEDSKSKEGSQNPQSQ
Method in brief: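 ER-beta-UAS-bla HEK293T cells in medium with 2% charcoal-stripped FBS were exposed to compounds for 16 h at 37C. Beta-lactamase reporter activity was read as fluorescence after 2 h with LiveBLAzer B/G FRET substrate at room temperature.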

[13] = molecular target: Estrogen receptor beta (Homo sapiens) (UniProt Q92731); assay: qHTS assay to identify small molecule antagonists of the estrogen receptor beta (ER-beta) signaling pathway (AID 1259378; active = well fitted inhibition curve with a large enough effect in the signal ratio in the repeat runs, not every such curve was filed as active; the % refers to the signal ratio)
Method in brief: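 Antagonist mode: compounds added to beta-lactamase reporter HEK293T ER-beta-UAS cells stimulated with E2 (1nM final), 16 hr at 37C. LiveBLAzer B/G FRET substrate, 2 hours room temperature, fluorescence read-out.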

[14] = qHTS assay to identify small molecule agonists of the androgen receptor (AR) signaling pathway in the presence of an antagonist - cell viability counter screen (AID 1259379);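 note: MDA-kb2 human breast cancer cells carrying an MMTV luciferase reporter; series mostly up to about 92 µM; nearly all actives have a fitted effect of over 25% in size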
Method in brief: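 Seed MDA-kb2 at 3,000 cells/well; incubate 5 hr, 37C, 0% CO2. Add nilutamide to 3.0uM final, then pin compounds at 15 concentrations. Incubate 16 hr. Add CellTiter-Fluor at 15 hr, read fluorescence after 1 hr.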

[15] = qHTS assay to identify small molecule agonists of the estrogen receptor beta (ER-beta) signaling pathway - cell viability counter screen (AID 1259380); note: nearly all actives have a fitted effect of over 30% in size
Method in brief: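 CellTiter-Glo read, 30 min RT, same wells as bla assay; cells ER-beta-UAS-bla HEK293T; 16 hr compound, 37C; medium 2% charcoal-stripped FBS.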

[16] = qHTS assay to identify small molecule antagonists of the estrogen receptor beta (ER-beta) signaling pathway - cell viability counter screen (AID 1259382);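 note: HEK293T cells carrying ER-beta-UAS-bla reporter stimulated with estradiol; series mostly up to about 92 µM; nearly all actives have a fitted effect of over 55% in size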
Method in brief: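 In this multiplexed counter screen, cells were seeded at 2,000 per well in medium with 2% charcoal-stripped FBS and incubated 6 hr before compound and 1nM final E2 were added. Sixteen hours later, ATP-based luminescence reported viability.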

[17] = qHTS assay to identify small molecule antagonists of the androgen receptor (AR) signaling pathway using the MDA cell line in the presence of 0.5 nM R1881 - cell viability counter screen (AID 1259242); note: nearly all actives have a fitted effect of over 45% in size
Method in brief: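 Viability of MDA-kb2 cells was multiplexed with the luciferase AR readout; after 16 hr with compounds and R1881 at 0.5 nM final, CellTiter-Fluor fluorescence was recorded.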

[18] = molecular target: Estrogen receptor (Homo sapiens) (UniProt P03372); assay: qHTS assay to identify small molecule antagonists of the estrogen receptor alpha (ER-alpha) signaling pathway using the BG1 cell line in the presence of 0.1 nM 17-beta-estradiol (AID 1259244); note: nearly all actives have a fitted effect of over 50% in size
Estrogen receptor (Homo sapiens), sequence (P03372 whole entry, looked up): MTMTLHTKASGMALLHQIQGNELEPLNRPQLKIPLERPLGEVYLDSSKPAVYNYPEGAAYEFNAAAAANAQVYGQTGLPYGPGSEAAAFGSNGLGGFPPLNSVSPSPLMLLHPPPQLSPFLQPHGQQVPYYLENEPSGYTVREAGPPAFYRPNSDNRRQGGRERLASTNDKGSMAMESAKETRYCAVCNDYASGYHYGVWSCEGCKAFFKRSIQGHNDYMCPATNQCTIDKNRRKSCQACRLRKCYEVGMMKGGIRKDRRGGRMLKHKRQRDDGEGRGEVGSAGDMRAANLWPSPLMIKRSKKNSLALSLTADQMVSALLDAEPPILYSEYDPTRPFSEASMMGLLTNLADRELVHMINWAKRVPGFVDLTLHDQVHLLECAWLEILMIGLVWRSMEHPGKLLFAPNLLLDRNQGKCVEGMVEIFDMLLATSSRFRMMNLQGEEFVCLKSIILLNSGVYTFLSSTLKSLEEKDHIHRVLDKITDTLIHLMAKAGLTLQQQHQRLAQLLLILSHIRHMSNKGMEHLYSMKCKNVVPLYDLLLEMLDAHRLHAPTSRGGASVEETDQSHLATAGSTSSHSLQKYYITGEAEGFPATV
Method in brief: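 Estradiol at 0.1 nM (final) stimulates the endogenous ER-alpha of VM7Luc4E2 cells carrying an ERE-driven luciferase; compounds are co-incubated 22 h at 37C and luciferase output quantified by luminescence.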

[19] = molecular target: Androgen receptor (Homo sapiens) (UniProt P10275); assay: qHTS assay to identify small molecule agonists of the androgen receptor (AR) signaling pathway in the presence of an antagonist (AID 1259381; calls by dose curve; note: nearly all actives have a fitted effect of over 15% in size)
Androgen receptor (Homo sapiens), sequence (P10275 whole entry, looked up): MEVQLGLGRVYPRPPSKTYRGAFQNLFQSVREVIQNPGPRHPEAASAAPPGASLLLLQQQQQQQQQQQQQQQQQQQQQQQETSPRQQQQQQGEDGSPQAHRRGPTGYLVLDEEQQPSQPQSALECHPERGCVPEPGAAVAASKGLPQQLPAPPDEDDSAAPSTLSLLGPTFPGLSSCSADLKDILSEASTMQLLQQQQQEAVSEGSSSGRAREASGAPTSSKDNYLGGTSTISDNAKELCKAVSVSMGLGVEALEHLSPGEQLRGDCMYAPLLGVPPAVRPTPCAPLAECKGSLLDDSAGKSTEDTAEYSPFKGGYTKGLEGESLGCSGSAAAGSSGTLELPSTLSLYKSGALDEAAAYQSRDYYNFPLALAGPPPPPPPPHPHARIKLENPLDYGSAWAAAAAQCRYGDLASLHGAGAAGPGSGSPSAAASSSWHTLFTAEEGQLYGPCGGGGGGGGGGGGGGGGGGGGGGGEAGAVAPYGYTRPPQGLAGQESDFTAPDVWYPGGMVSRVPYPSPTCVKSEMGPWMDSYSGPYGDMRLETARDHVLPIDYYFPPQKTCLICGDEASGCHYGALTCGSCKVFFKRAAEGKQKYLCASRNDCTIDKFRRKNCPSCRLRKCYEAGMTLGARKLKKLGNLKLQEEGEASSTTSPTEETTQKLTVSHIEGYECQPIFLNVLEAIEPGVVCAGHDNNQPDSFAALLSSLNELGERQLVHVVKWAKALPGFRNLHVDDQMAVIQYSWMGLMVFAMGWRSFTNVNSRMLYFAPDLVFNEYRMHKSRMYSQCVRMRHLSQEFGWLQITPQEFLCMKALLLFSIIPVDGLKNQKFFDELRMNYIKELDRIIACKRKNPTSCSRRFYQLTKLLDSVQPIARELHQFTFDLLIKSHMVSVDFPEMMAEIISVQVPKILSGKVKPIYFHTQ
Method in brief: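 Test compounds at 15 concentrations were incubated for 16hr with MDA-kb2 reporter cells in presence of 3.0uM nilutamide (final). Signal: ONE-Glo luciferase luminescence.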

[20] = molecular target: Androgen receptor (Homo sapiens) (UniProt P10275); assay: qHTS assay to identify small molecule antagonists of the androgen receptor (AR) signaling pathway using the MDA cell line in the presence of 0.5 nM R1881 (AID 1259243); note: nearly all actives have a fitted effect of over 50% in size
Method in brief: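 Reporter cells cultured without CO2 receive test chemicals, then 0.5 nM R1881 final; after 16 hr at 37C, ONE-Glo is added and light output recorded.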
% is set by controls: 0 for no effect and ±100 for the full control effect.

NCc1ccc(S(N)(=O)=O)cc1
inactive: Potency [1] | Potency [2] | Potency [3] | outcome [4] | outcome [5] | Potency [6] | outcome [7] | outcome [8] | outcome [9] | outcome [10] | Potency [11] | Potency [12] | Potency [13] | outcome [14] | outcome [15] | outcome [16]

CCC[C@@H]1C[C@@H](C(=O)N[C@@H]([C@H]2O[C@H](SC)[C@H](O)[C@@H](O)[C@H]2O)[C@@H](C)O)N(C)C1
inactive: Potency [1] | Potency [2] | Potency [3] | outcome [17] | outcome [18] | outcome [5] | Potency [6] | outcome [7] | outcome [8] | outcome [9] | Potency [11] | Potency [12] | Potency [13] | outcome [14] | outcome [15] | outcome [16]

C=CCCCCCCCCC(=O)OCCCC
inactive: Potency [1] | Potency [2] | Potency [3] | outcome [4] | outcome [18] | Potency [6] | outcome [7] | outcome [8] | Potency [11] | Potency [12] | Potency [13] | outcome [14] | outcome [15]

CCC/C=C(\C=O)CC
inactive: Potency [1] | Potency [2] | Potency [3] | outcome [4] | outcome [18] | Potency [6] | outcome [7] | outcome [9] | outcome [10] | Potency [11] | Potency [12] | Potency [13] | outcome [14] | outcome [16]

CCCCSCCCC
inactive: Potency [1] | Potency [2] | Potency [3] | outcome [4] | outcome [7] | outcome [8] | outcome [9] | outcome [10] | Potency [11] | Potency [12] | Potency [13] | outcome [14] | outcome [16]

C/C(=C1\CCOC(=O)S1)N(C=O)Cc1cnc(C)nc1N
inactive: Potency [1] | Potency [2] | Potency [3] | outcome [4] | outcome [18] | Potency [6] | outcome [7] | outcome [10] | Potency [11] | Potency [12] | Potency [13] | outcome [14] | outcome [16]

COc1ccc2c(c1)c1c3n2CCN(C)C3=NCC1
inactive: Potency [1] | Potency [2] | Potency [3] | outcome [17] | outcome [18] | outcome [5] | Potency [6] | outcome [7] | outcome [8] | outcome [9] | Potency [11] | outcome [15] | outcome [19] | outcome [16]

Cc1c(N)cccc1Cl
inactive: Potency [1] | Potency [2] | Potency [3] | outcome [4] | outcome [18] | Potency [6] | outcome [7] | outcome [8] | outcome [9] | Potency [12] | Potency [13] | outcome [15] | outcome [16]

C/C=C(\C)C(C)=O
inactive: Potency [1] | Potency [2] | Potency [3] | outcome [17] | Potency [20] | outcome [18] | Potency [6] | outcome [7] | outcome [8] | outcome [9] | outcome [10] | Potency [11] | outcome [14] | outcome [15] | outcome [19] | outcome [16]

[O-][n+]1cccc(/C(Cl)=N/OC[C@@H](O)CN2CCCCC2)c1
inactive: Potency [1] | Potency [2] | Potency [3] | outcome [17] | Potency [20] | outcome [18] | Potency [6] | outcome [7] | outcome [9] | Potency [12] | Potency [13] | outcome [14] | outcome [15] | outcome [19] | outcome [16]

CCCCC1CCC(O)CC1 (stereo unspecified)
inactive: Potency [1] | Potency [2] | Potency [3] | outcome [17] | Potency [20] | Potency [6] | outcome [7] | outcome [10] | Potency [11] | outcome [14] | outcome [19] | outcome [16]

N[C@@H](Cc1ccc(O)cc1)C(=O)O
inactive: activity change [1] 0.851% [at 6.97 µM, stronger effect = higher value] | activity change, negative = cytotoxicity [2] -4.17% [at 6.97 µM] | cytotoxicity increase [3] -2.53% [at 6.97 µM] | activity change, negative = cytotoxicity [4] -0.913% [at 8.39 µM] | outcome [5] | activity change, negative = inhibition [6] 6.85% [at 8.39 µM] | activity change, negative = cytotoxicity [7] 0.0609% [at 8.39 µM] | viability change, negative = cytotoxic [8] -1.95% [at 8.39 µM] | viability change, negative = cytotoxic [9] 0.133% [at 8.39 µM] | activity change [10] -0.171% [at 8.39 µM] | activity change, negative = inhibition [11] 29.1% [at 8.39 µM] | activation [12] 4.88% [at 8.39 µM] | activity, negative = inhibition [13] -4.71% [at 8.39 µM] | activity change, negative = cytotoxicity [14] 0.232% [at 8.39 µM] | activity change, negative = cytotoxicity [15] 10.1% [at 8.39 µM] | activity change, negative = cytotoxicity [16] 2.66% [at 8.39 µM]

CC(C)COC(=O)c1ccccc1
inactive: Potency [1] | Potency [2] | Potency [3] | outcome [17] | Potency [20] | outcome [18] | Potency [6] | outcome [7] | outcome [8] | outcome [9] | outcome [10] | Potency [11] | outcome [14] | outcome [15] | outcome [19]

N#Cc1cscn1
inactive: Potency [1] | Potency [2] | Potency [3] | outcome [4] | Potency [6] | outcome [7] | outcome [8] | outcome [9] | outcome [10] | Potency [11] | Potency [12] | outcome [14] | outcome [15] | outcome [16]

OC[C@H]1O[C@@H](O[C@@H]2[C@@H](CO)O[C@](O)(CO)[C@H]2O)[C@H](O)[C@@H](O)[C@H]1O
inactive: Potency [1] | Potency [2] | Potency [3] | outcome [17] | Potency [20] | outcome [18] | outcome [5] | Potency [6] | outcome [7] | outcome [8] | outcome [9] | outcome [10] | Potency [11] | outcome [14] | outcome [15] | outcome [19] | outcome [16]

CC1(C)[C@H]2CC[C@](C)(C2)[C@H]1O
inactive: Potency [1] | Potency [2] | Potency [3] | outcome [4] | outcome [18] | Potency [6] | outcome [7] | outcome [9] | outcome [10] | Potency [11] | Potency [12] | Potency [13] | outcome [14] | outcome [15]
